Bioassay records (PubChem BioAssay)
Sm TGR inh = blocks Schistosoma mansoni thioredoxin glutathione reductase; purified TGR, DTNB reduction, TNB absorbance 405 nm; Potency, µM (highest dose often 114 µM), usual class: inhibitors; 360,000 tested, 3% active; active means well fitted inhibition curve with a large enough effect; inconclusive means small, poorly fitted or top-dose-only effect; inactive means no such curve, though single readings can be large or run the other way; further: nearly all actives have a fitted effect of over 60% in size
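First, TGR (20 nM dispensed) and NADPH were mixed with compound. Second, a 15 min room-temperature incubation followed. Third, further NADPH and then DTNB were added to start the reaction. Finally, TNB absorbance was monitored kinetically.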
Shiga toxin inh = blocks Shiga toxin action in Vero cells; Vero cells, Shiga toxin protein synthesis inhibition reporter; inhibition, % at 38.7 µM; 290,000 tested, 9.2% active; in the data active means inhibition mostly above about 28%, no sharp cut-off; inactive means mostly below about 43%
CHX counter = counter-screen for Shiga toxin inhibitors: cycloheximide protein synthesis inhibition | cell reporter, cycloheximide protein synthesis inhibition counterscreen | max response, % | 300,000 tested, 12% active | AID 2314; in the data active means max response mostly above about 13%, no sharp cut-off; inactive means mostly below about 14%; further: read at 38.3 µM for the half of the compounds with a filed dose
FMDV inh = foot and mouth disease virus antiviral activity. FMDV antiviral cell-based qHTS. Potency, µM (top dose mostly 57.9 µM), hits mostly inhibitors. 410,000 tested, 1.2% active; calls by dose curve; tested in HEK293T cells; further: read-out not given here; nearly all actives have a fitted effect of over 45% in size
Each line names hits and unclear results; the compound was inactive in the other large screens; ! = a repeat was not active. Rows were chosen to be rich in hits. Some 12% of all compounds tested hit in one or more screens of this group.

O=C(Nc1ccc(NC(=O)C2CC2)nc1)c1cccnc1	none
Cc1ccccc1NC(=O)COc1ccccc1C	CHX counter 16
Cc1ccc(-c2onc3ccc(Cl)cc23)cc1	none
CCCn1c2ccccc2c2cnn(CC(=O)N3CCCC(C)C3)c(=O)c21 (stereo not given)	none (no result: Shiga toxin inh, CHX counter)
Cc1ccccc1NC(=O)c1cnc2sc(N3CCCC3)nn2c1=O	none (no result: Shiga toxin inh, CHX counter)
CCc1ccc(-n2c(=O)c3sc4ccccc4c3n(CC(=O)N(CC)Cc3ccccc3)c2=O)cc1	none (no result: Shiga toxin inh, CHX counter)
Cc1ccccc1C(=O)OCCN1CCOCC1	CHX counter 23
O=C(Cn1c(-c2cccs2)cc2cc(F)ccc21)NCCc1ccc(Cl)cc1	none (no result: Shiga toxin inh, CHX counter)
COc1ccc(-n2nnnc2C(CCc2ccccc2)N2CCC(n3c(=O)[nH]c4ccccc43)CC2)cc1 (stereo not given)	FMDV inh 28.2µM (no result: Sm TGR inh, Shiga toxin inh, CHX counter)
Cc1ccccc1CNC(=O)c1ccc(Cn2c(SCc3ccccc3)nc3cccnc32)cc1	none (no result: Shiga toxin inh, CHX counter)
N#CC(c1ccccc1O)N1N=C(c2ccccc2)CC1c1ccccc1 (stereo not given)	Shiga toxin inh 96.6, CHX counter 62.8
CC(=O)N1c2ccccc2CC1C(=O)N1CCN(c2cccc(C)c2C)CC1 (stereo not given)	none (no result: Shiga toxin inh, CHX counter)
COC1=CC(=O)C=C(OC)C1=O	FMDV inh 28µM! (no result: Sm TGR inh, Shiga toxin inh, CHX counter)
Oc1ccc(C=NNC(=S)Nc2ccc(F)cc2)c(O)c1	none (no result: Sm TGR inh, Shiga toxin inh, CHX counter)
Oc1ccc(NC(=S)N=Nc2c(O)[nH]c3ccccc23)cc1	Shiga toxin inh 51 (no result: Sm TGR inh)
Cc1ccc(-c2csc(-c3cc4c([nH]c3=O)CC(c3ccccc3)CC4=O)n2)cc1 (stereo not given)	none (no result: Shiga toxin inh, CHX counter)
CS(=O)(=O)c1nc(-c2ccc(Br)cc2)cc(-c2ccccc2)c1C#N	FMDV inh inconclusive
CCC(NC(=O)c1[nH]c(C)c(C(C)=O)c1C)c1ccc(Br)cc1 (stereo not given)	none
CC(C)(C)n1ncc2c(=O)n(CC(=O)NCc3ccccc3Cl)cnc21	Shiga toxin inh 64, CHX counter 32
CCOC(=O)C1=C(CSc2nc(-c3ccccc3)ccc2C#N)OC(N)=C(C#N)C1c1cccnc1 (stereo not given)	Shiga toxin inh 92, CHX counter 42
CCCc1cc(=O)[nH]c(Nc2cc(C)ccc2OC)n1	none (no result: Shiga toxin inh, CHX counter)
COc1ccc(CNC(=O)COC(=O)c2cc(-c3ccc(Cl)s3)nc3ccccc23)cc1	none
O=C(CSc1ccccc1)N1CCc2ccccc21	Shiga toxin inh 93, CHX counter 31
CCOc1ccccc1N(CC(=O)NCCSc1ccccc1)S(=O)(=O)c1ccccc1	none (no result: Shiga toxin inh, CHX counter)
Cc1cccc(-c2nc3ccccc3c(=O)[nH]2)c1	Shiga toxin inh 73.2, CHX counter 23.5
COc1ccccc1N/C=C/c1onc(C)c1[N+](=O)[O-]	FMDV inh inconclusive
O=C(Nc1ccccn1)c1ccc2c(c1)OCO2	Shiga toxin inh 44, CHX counter 36
O=C(Nc1ccc2[nH]ccc2c1)c1ccccc1	CHX counter 26.6
CC(C)CCOc1ccccc1Cn1c(=O)sc2ccccc21	none (no result: Shiga toxin inh, CHX counter)
Cc1cnc(CNc2nc(-c3ccccc3Cl)nc3ccccc23)cn1	none (no result: Sm TGR inh, Shiga toxin inh, CHX counter)
COCCCNC(=O)c1sc2nc3n(c(=O)c2c1C)CCC3	Sm TGR inh 11µM (no result: Shiga toxin inh, CHX counter)
S=C(Nc1ccccc1)Nc1ccccn1	none (no result: Sm TGR inh, Shiga toxin inh, CHX counter)
COCCCN1C(=O)c2ccc(C(=O)NCc3ccco3)cc2C1=O	Sm TGR inh 28µM, CHX counter 29
O=C(NC(=O)c1ccc(Cl)cc1)Nc1cc(N2CCCCC2)ncn1	none (no result: Sm TGR inh, Shiga toxin inh, CHX counter)
O=C1c2ccccc2NC(c2ccc(Cl)cc2Cl)N1O (stereo not given)	none
CC(C)=CCCC1(C)C=Cc2c(O)c3c(c(CC=C(C)C)c2O1)OC12C(=CC4CC1C(C)(C)OC2(C/C=C(/C)C(=O)O)C4=O)C3=O (stereo not given)	FMDV inh 5.6µM (no result: Sm TGR inh, Shiga toxin inh, CHX counter)
CCCNC(=O)C(=O)Nc1ccc(N(C)C)cc1	Shiga toxin inh 68, CHX counter 31
C/C(=N\Nc1cccc2ccccc12)c1c(O)n(Cc2ccccc2)c(=O)[nH]c1=O	Sm TGR inh 13µM
Cc1cc(NC(=O)c2ccc(F)cc2)n(C)n1	none
CN(C)c1ccc(NC(=S)NC(=O)/C=C/c2ccc(Cl)cc2)cc1	Shiga toxin inh 105.2, CHX counter 53.2
CN1CCN(c2nc(-c3cccnc3)nc3ccccc23)CC1	none
C(=N\NCc1ccccc1)/c1ccc2nccnc2c1	Shiga toxin inh 63.8, CHX counter 37.1
COc1ccc(-c2nc3scc(CCNS(=O)(=O)c4ccc(Oc5ccccc5)cc4)n3n2)cc1OC	none (no result: Shiga toxin inh, CHX counter)
Cc1ccc(Cn2cc(C(=O)c3ccc4c(c3)OCO4)c(=O)c3cc(C)ccc32)cc1	none (no result: Shiga toxin inh, CHX counter)
O=C1CCN(Cc2ccccc2)CCN1CCOc1ccccc1	Shiga toxin inh 76, CHX counter 42
Cc1nc(-c2ccccc2)nc2[nH]ccc(=O)c12	CHX counter 34
COc1cccc(NC(=O)CN2CCC(C)CC2)c1	Shiga toxin inh 35, CHX counter 30
CCOC(=O)c1c(-c2ccc(C)o2)csc1NC(=O)CSc1nncs1	Sm TGR inh 4.5µM (no result: FMDV inh)
CCOC(=O)CS(=O)(=O)c1nc(-c2ccccc2)cc(C(F)(F)F)n1	Sm TGR inh inconclusive, FMDV inh 22.4µM
COc1ccc(/C=C2/SC(=S)N(CCCC(=O)Nc3ccccc3C(=O)O)C2=O)cc1	FMDV inh 8.9µM
Cc1nnc(NC(=O)c2sc3nc(-c4cccs4)cc(C(F)(F)F)c3c2N)s1	Shiga toxin inh 57, CHX counter 41, FMDV inh inconclusive
CS(=O)(=O)c1cccc(C(=O)Nc2ccc3c(c2)OCCCO3)c1	Shiga toxin inh 59, CHX counter 35
Cc1ccc(-n2ncc(C(=O)N3CCCCC3)c2C2CCN(C(=O)OC(C)(C)C)CC2)c(C)c1	none (no result: Shiga toxin inh, CHX counter)
O=C(C1=C[C@@H](C2CCCCC2)C[C@@H](OCCCCO)O1)N1CCN(Cc2ccc3c(c2)OCO3)CC1	none
COc1ccccc1/C=C/C=N/N1CCN(Cc2ccccc2)CC1	Sm TGR inh inconclusive, CHX counter 13
COc1ccc(C(=O)N2CCCc3ccccc32)cc1Br	none
O=C(c1ccc2oc(CCCc3ccccc3)nc2c1)N1CCCCC1CO (stereo not given)	Shiga toxin inh 55, CHX counter 38
Clc1ccc(-c2nnc(-c3ccccc3Cl)o2)cc1	Shiga toxin inh 115, CHX counter 46
COc1ccc(-c2cc(C(F)(F)F)nc(SCC(=O)NC(C)c3ccccc3)n2)cc1 (stereo not given)	none (no result: Shiga toxin inh, CHX counter)
O=C(Cc1ccccc1)c1ccc2c(c1)OCCO2	Shiga toxin inh 87, CHX counter 43 (no result: Sm TGR inh)
Cc1cc(-c2nnc(-c3cccc(Cl)c3)o2)no1	Shiga toxin inh 93, CHX counter 37
NC(=O)c1ccccc1NC(=O)CCc1ccccc1	CHX counter 29
Cc1ccc(-n2c(C)cc(/C=N/NC(=O)c3ccncc3)c2C)cc1	CHX counter 25
Cc1cc(C)cc(NC(=O)C(C)N2Cc3ccccc3C2=O)c1 (stereo not given)	none (no result: Shiga toxin inh, CHX counter)
COc1ccc(C2CC(c3ccccc3)=NN2C(=O)c2ccc(F)cc2)cc1 (stereo not given)	none
O=C(Nc1cc(-c2nc3ccccc3o2)ccc1Cl)c1ccc(N2CCCCC2)c([N+](=O)[O-])c1	none (no result: Shiga toxin inh, CHX counter)
Fc1ccccc1-c1nc(-c2ccc(-c3nn[nH]n3)cc2)no1	none (no result: Sm TGR inh, Shiga toxin inh, CHX counter)
